# Sampled rows, rich in hits. Any-hit rate of the full collection: about 16%.
# miR-21 act: qHTS Assay for Modulators of miRNAs and/orActivators of miR-21. HeLa miR-21 FLuc reporter, luciferase, 48 h. AID 2288, 2010. 340,000 tested, under 10 active. Potency, µM (titrated, usually from 38.3 µM), for inactives: at the highest dose activity change, positive = activation, hits mostly activators;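 note: % of control where 0% means no effect; miR-21 action dims this reporter so a rising signal means less miR-21 action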
#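 Compounds were titrated across several concentrations (up to approximately 40 uM) and incubated 48 hours with HeLa miR-21-FLuc reporter cells (miR-21 target sequence downstream of FLuc, endogenous miR-21). Readout was firefly luciferase luminescence after lytic detection reagent.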
# TDP1 cell noCPT: qHTS for Inhibitors of human tyrosyl-DNA phosphodiesterase 1 (TDP1): qHTS in cells in absence of CPT | 420,000 tested, 15% active | DT40 Tdp1-/- hTDP1 cells, no CPT, ATP luminescence, 48 h | AID 686978, 2013 | Potency, µM (top dose mostly 46.2 µM), for the others: top-dose activity change, negative = growth inhibition, hits mostly inhibitors; note: potency is the fitted concentration of half-maximal effect; % is set by controls: 0 for no effect and ±100 for the full control effect; nearly all actives have a fitted effect of over 55% in size
#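 Stably hTDP1-transfected Tdp1-null chicken DT40 cells were treated with library compounds minus camptothecin and grown for at least 48 hr at 37 °C, after which cellular ATP was quantified by luminescence.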
# uPA surface inh: qHTS for Inhibitors of Cell Surface uPA Generation; cell surface uPA generation assay, qHTS; Potency, µM (series often up to 38.3 µM), without a hit: at the top dose activity change, negative = inhibition, usual class: inhibitors; 330,000 tested, 0.31% active; active = well fitted inhibition curve with a large enough effect; inconclusive = small, poorly fitted or top-dose-only effect; inactive = no such curve, though single readings can be large or run the other way; tested in mouse RAW 264.7 cells; note: potency is the fitted concentration of half-maximal effect; % is set by controls: 0 for no effect and ±100 for the full control effect; nearly all actives have a fitted effect of over 55% in size
# TDP1 cell CPT: qHTS for Inhibitors of human tyrosyl-DNA phosphodiesterase 1 (TDP1): qHTS in cells in presence of CPT; chicken DT40 Tdp1-/-;hTDP1 cells + 20 nM CPT, ATP luminescence, 48 h; Potency, µM (doses to about 46.2 µM), inactives show at the top dose activity change, negative = growth inhibition, hits mostly inhibitors; 420,000 tested, 12% active; AID 686979, 2013; note: potency is the fitted concentration of half-maximal effect; % is set by controls: 0 for no effect and ±100 for the full control effect; nearly all actives have a fitted effect of over 55% in size
#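 Chicken DT40 Tdp1-/- cells stably complemented with human TDP1 were seeded at 400 cells/well in medium containing 20 nM camptothecin, exposed to pin-transferred compounds, and grown at 37 °C for at least 48 hr. Viability was read as ATP luminescence.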
# TDP1 inh: qHTS Assay for Inhibitors of Tyrosyl-DNA Phosphodiesterase (TDP1); recombinant TDP1, AlphaScreen DNA substrate cleavage; Potency, µM (highest dose often 130 µM), without a hit: at the highest dose activity change, negative = inhibition, usual class: inhibitors; 350,000 tested, 0.28% active; note: potency is the fitted concentration of half-maximal effect; % is set by controls: 0 for no effect and ±100 for the full control effect; nearly all actives have a fitted effect of over 40% in size
# Target sequence (Q9NUW8 whole entry, looked up): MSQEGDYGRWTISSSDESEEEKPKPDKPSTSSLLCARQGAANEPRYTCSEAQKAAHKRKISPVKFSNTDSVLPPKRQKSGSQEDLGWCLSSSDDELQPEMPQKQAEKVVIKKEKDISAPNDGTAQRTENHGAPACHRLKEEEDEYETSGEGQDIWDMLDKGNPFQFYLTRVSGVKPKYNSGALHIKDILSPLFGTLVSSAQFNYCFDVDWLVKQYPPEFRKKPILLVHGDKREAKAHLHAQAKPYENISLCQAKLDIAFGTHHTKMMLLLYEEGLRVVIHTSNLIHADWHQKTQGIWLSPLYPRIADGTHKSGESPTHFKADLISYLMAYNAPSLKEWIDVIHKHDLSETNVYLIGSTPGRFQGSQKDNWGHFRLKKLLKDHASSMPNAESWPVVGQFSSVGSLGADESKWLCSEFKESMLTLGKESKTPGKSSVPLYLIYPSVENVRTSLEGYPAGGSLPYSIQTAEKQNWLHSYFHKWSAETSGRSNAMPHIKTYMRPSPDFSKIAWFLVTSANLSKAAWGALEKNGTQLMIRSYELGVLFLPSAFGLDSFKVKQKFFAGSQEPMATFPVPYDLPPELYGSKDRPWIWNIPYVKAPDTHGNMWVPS
#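 Steps: enzyme plus compound, 15 min RT; add biotin/phosphotyrosine-FITC oligonucleotide (15 nM final), react 5 min; add donor/acceptor beads (10 ug/ml final), 10 min; read AlphaScreen. Tdp1 at 1 nM final.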
# Numbers without * were called inactive; ? = inconclusive; / = not tested or not shown; [ ] = dose if it differs, or a comment. Unless noted, calls come from the whole dose curve; as a rule, active = well fitted curve in the direction sought with a large enough effect; inconclusive = small, poorly fitted or top-dose-only effect, or another doubt; inactive = no such curve, though single readings can be large; an effect the other way counts as inactive or inconclusive.
SMILES,miR-21 act,TDP1 cell noCPT,uPA surface inh,TDP1 cell CPT,TDP1 inh
Cc1ccc(C(CCNC(C)c2cccs2)c2ccco2)cc1 (stereo not drawn),10%,18µM*,3%,?,/
CCCP(=O)(CC(=O)O)c1ccccc1 (stereo not drawn),0%,-5%,-1%,-11%,-6%
C=CCSc1nsc(N)n1,-13%,-9%,0%,7%,3%
COc1ccc(-c2ccc(CN3C(C)C(=O)N(Cc4cn(CCC5OCCCO5)nn4)CCS3(=O)=O)cc2)cc1 (stereo not drawn),/,18µM*,/,16µM*,/
Nc1nc2[nH]cc(CCc3ccc(C(=O)N[C@@H](CCC(=O)O)C(=O)O)cc3)c2c(=O)[nH]1,/,0.03µM*,/,0.047µM*,/
O=C(Nc1nc2nccc(-c3ccccc3)n2n1)c1ccccc1,-50%,-18%,-3%,-8%,79µM*
CC(C)(CO)Nc1ncnc2onc(-c3ccc(F)cc3)c12,-3%,-27%,-9%,-5%,/
CCCCS/C(N)=N/N=C/c1ccccc1O,-48%,?,1%,?,9%
CC(/C=N/NC(=O)c1cccs1)=C\c1ccco1,-55%,-7%,0%,7%,3%
COc1ccccc1/C=C/C(=O)N1CCN(S(=O)(=O)c2cc(C)ccc2C)CC1,/,?,8%,?,2%
C[C@@H](Nc1nc(Cl)nc2nc[nH]c12)c1ccccc1,/,16µM*,/,20µM*,1%
COc1ccc(NC(=O)C(C2CC2)n2c(=O)c(-c3ccccc3)nc3ccccc32)cc1 (stereo not drawn),/,15µM*,/,?,/
CCc1nnc(NC(=O)c2cccc(S(=O)(=O)N3CCN(c4ccccc4)CC3)c2)s1,6%,-6%,0%,-6%,4%
CCOc1ccc(C(=O)CC(C(=O)O)N2CCN(Cc3ccccc3)CC2)cc1 (stereo not drawn),/,3.7µM*,-26%,21µM*,2%
O=C(N/N=C/c1cc(Cl)ccc1O)c1ccncc1,12%,3.3µM*,-10%,5.8µM*,13%
Cc1nnc(SCC(=O)Nc2sc3c(c2C#N)CCCCC3)n1N,-40%,-22%,2%,9%,-10%
CC(C)C(=O)Nc1csc(C(F)(F)F)c1-c1ccccc1,0%,-22%,-11%,-12%,6%
CCc1nc2ccc(C(=O)NCCCn3ccnc3)cn2c1N(CC)CCN(C)C,/,0%,/,-17%,/
CCN(C(=O)COC(=O)/C=C/c1ccc(F)cc1)C1CCCCC1,/,?,2%,-10%,0%
Cc1ccc(NC(=O)CCN2CCN(C/C=C/c3ccccc3)CC2)cc1C,5%,?,-6%,?,7%
CC(=O)c1ccc(NC(=O)CSc2nc(=O)n(Cc3ccncc3)c3c2CCC3)cc1,-4%,-3%,/,-5%,3%
Cc1cccc2cc(CN(Cc3ccccc3)Cc3nnnn3Cc3ccccc3)c(=O)[nH]c12,/,13µM*,/,?,2%
Cc1cccc2sc(N(CCCN(C)C)C(=O)c3ccc(S(=O)(=O)N4CCc5ccccc5C4)cc3)nc12,-7%,6.5µM*,2%,4.1µM*,2%
Cc1ccc(Sc2ncccc2[N+](=O)[O-])cc1,-1%,-4%,-4%,24%,/
COc1cc(OC)c(NS(=O)(=O)c2cc(C(=O)OC(C)C(=O)NC3CC3)c(Cl)cc2Cl)cc1Cl (stereo not drawn),-4%,23µM*,-4%,18µM*,2%
SMILES,miR-21 act,TDP1 cell noCPT,uPA surface inh,TDP1 cell CPT,TDP1 inh
CCN1C(=O)CSC1=Nc1ccc(OC)cc1,0%,-5%,-1%,7%,/
COc1ccc(NC(=O)c2sc3nc4c(cc3c2N)CN(Cc2ccccc2)CC4)cc1,1%,2%,/,3%,0%
Cc1ccc(C(=O)CSc2nnc(-c3ccccc3)n2-c2ccccc2)o1,1%,10µM*,/,11µM*,0%
CN(CCOc1ccccc1)CC(=O)Nc1ccc(Br)cc1F,1%,16µM*,-3%,?,/
O=C(CCCCCCN1C(=O)c2ccccc2C1=O)NC1CCCCC1,-8%,-25%,8%,-10%,-13%
COC(=O)c1cc(NC(=S)Nc2cc(Cl)cc(Cl)c2)cc(C(=O)OC)c1,-2%,?,-1%,18µM*,0%
COc1ccccc1N=CC1=C(O)CC(c2ccccc2)CC1=O (stereo not drawn),0%,9.2µM*,2%,5.2µM*,2%
COc1ccc(C(=O)Oc2ccc3oc(=O)sc3c2)cc1,-5%,?,-7%,13µM*,4%
O=[N+]([O-])c1cc(/C=N/N2CCN(c3ccccc3)CC2)ccc1Cl,-8%,-24%,11%,?,2%
CN(Cc1ccccc1)c1c([N+](=O)[O-])c(=O)n(C)c2ccccc12,-10%,15µM*,-11%,?,5%
CCOc1ccc(CNC(=O)CCCc2cn(C)c3ccccc23)cc1,-3%,-18%,3%,10%,/
O=C(CN1C(=O)CCC1=O)Nc1nc(-c2ccccn2)cs1,1%,-7%,?,?,4%
CCc1cccc(C)c1NC(=O)CN1C(=O)C2(SCC(=O)N2c2cccc(F)c2)c2ccccc21 (stereo not drawn),-1%,-23%,/,-29%,4%
CCOC(=O)C1(Cc2ccc(OC)cc2)CCN(C(=O)CCc2cnccn2)CC1,3%,-8%,3%,-18%,/
c1ccc2sc(Nc3nc4cc5c(cc4s3)OCO5)nc2c1,-62%,?,-4%,23µM*,6%
COc1ccc(NC(=O)NNC(=O)C(C)Oc2ccc(C(C)C)cc2)c(OC)c1 (stereo not drawn),7%,-12%,9%,-25%,5%
Cc1onc(-c2ccccc2)c1C(=O)Nc1nnc(C(C)C)s1,3%,13%,4%,4%,3%[56.1 µM]
COC(=O)c1sc(=S)n(-c2ccccc2OC)c1N,-5%,-12%,0%,-7%,-8%
Cc1ncc2c(c1CNS(=O)(=O)c1cccs1)CCN(C(=O)/C=C/c1ccc(F)cc1F)C2,/,?,/,2%[9.04 µM],/
CCOC(=O)c1ccc(-c2ccc(/C=N/NC(=O)c3cncc(Br)c3)o2)cc1,-17%,23µM*,1%,?,/
COc1ccc(-n2c(C)cc(C(=O)COc3ccc(C)nc3[N+](=O)[O-])c2C)cc1,-6%,3.7µM*,10%,5.2µM*,7%
COc1ccc(CCNC(=O)c2ccc(CNS(=O)(=O)c3ccccc3)cc2)cc1OC,21%,16µM*,5%,18µM*,0%

# Screening data deposited in PubChem BioAssay by National Center for Advancing Translational Sciences (NCATS).
